Screening data deposited in PubChem BioAssay by National Center for Advancing Translational Sciences (NCATS).
FUS yeast rescue – suppressors of FUS proteinopathy in yeast. actives 0.24% (n = 390,000). S. cerevisiae FUS-expressing, growth rescue, OD600, 24 h. Potency, µM (highest dose often 76.6 µM), actives largely listed as activators; also: nearly all actives have a fitted effect of over 55% in size
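Cultures pregrown in 2.5% raffinose medium are shifted to minimal medium containing 2% galactose to express toxic FUS. Compounds are tested at several concentrations. After 24hr at 30C, growth is quantified at 600 nm absorbance.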
Abeta rescue – restores growth of yeast expressing A-beta42 peptide; yeast expressing A-beta42, growth rescue, OD600, 48 h; response scale: 0% DMSO, 100% iron-clioquinol control; Potency, µM (titrated, usually from 46.1 µM), usual class: activators; actives 0.063% (n = 410,000); also: nearly all actives have a fitted effect of over 55% in size
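Growth rescue measured by 600 nm absorbance after 48 h yeast culture at 30 C with compound. Values normalized between DMSO and an equimolar ferric chloride plus clioquinol control.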
aSyn rescue – inhibitors of alpha-synuclein toxicity in yeast. Potency, µM (doses to about 46.1 µM), actives largely listed as activators. Yeast expressing alpha-synuclein, growth rescue, BacTiter-Glo, 24 h. actives 0.14% (n = 370,000); also: nearly all actives have a fitted effect of over 65% in size
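Galactose-induced alpha-syn yeast (OD600=0.02, raffinose-pregrown) + pinned cpd, 24 hr, 30 deg C; growth by BacTiter-Glo luminescence. Growth restoration scores as activation.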
TDP-43 yeast inh – TDP-43 toxicity inhibition in yeast | TDP-43 expressing yeast growth rescue, BacTiter-Glo, 24 h | Potency, µM (top dose mostly 46.1 µM), hits mostly activators | AID 652104 | actives 1.8% (n = 410,000); also: nearly all actives have a fitted effect of over 50% in size
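In this qHTS, compounds that restore growth of yeast expressing TDP-43 appear as activators. Cells (OD600=0.02, galactose medium, raffinose-pregrown) are incubated with compound 24 hr at 30 deg C and growth is quantified by BacTiter-Glo.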
Large screens that a line does not name were inactive; ! = not confirmed by another sample. This is a sample that favours compounds with a hit; in the whole collection about 2.1% have one here. Calls follow the shape of the dose curve; as a rule, active = well fitted curve in the direction sought with a large enough effect; inconclusive = small, poorly fitted or top-dose-only effect, or another doubt; inactive = no such curve, though single readings can be large; an effect the other way counts as inactive or inconclusive.

Cc1cccc2[nH]c3c(=O)n(CCN4CCNCC4)cnc3c12	none
O=C(NCCOc1ccccc1Cl)c1cc(F)c(F)cc1Cl	TDP-43 yeast inh 8.9µM (no result: FUS yeast rescue)
COc1ccc(C2(C)NC(=O)N(Cc3cc(Cl)cc4c3OCOC4)C2=O)cc1OC (stereo unspecified)	FUS yeast rescue 35.5µM
CC(=O)Nc1ccc2c(c1Br)Cc1ccccc1-2	TDP-43 yeast inh 18µM
COc1ccc(C2=Nn3c(nnc3-c3ccco3)SC2)cc1	TDP-43 yeast inh 22µM
COc1cccc(NC(=O)CSC2=Nc3ccccc3C3=NC(CC(=O)NCc4ccc5c(c4)OCO5)C(=O)N23)c1 (stereo unspecified)	FUS yeast rescue 25µM (no result: aSyn rescue)
CCN(C(=O)Cn1c(=O)n(-c2ccccc2)c(=O)c2ccc(C(=O)NCc3ccc4c(c3)OCO4)cc21)c1cccc(C)c1	FUS yeast rescue 35µM (no result: aSyn rescue)
C=CCC[C@@H](Cc1ccc(F)cc1)C(=O)OC[C@H]1CCCN1C(=O)[C@@H](CC=C)CC(=O)N[C@H](CO)Cc1ccccc1	FUS yeast rescue inconclusive
Cc1nn(CC(=O)OCCOc2ccc(Br)cc2)c(C)c1[N+](=O)[O-]	TDP-43 yeast inh 13µM
Cc1sc2ncnc(Nc3ccc(N4CCOCC4)cc3)c2c1-c1ccccc1	none
COc1ccc(NC(=O)Nc2cccc3c2O[C@H](CN(C)C(=O)Nc2ccccc2)[C@@H](C)CN([C@H](C)CO)C3=O)cc1	none
Nc1cc(N2CCOCC2)c(Cl)cc1[N+](=O)[O-]	TDP-43 yeast inh 20µM
O=C(CCSCc1cccc(Cl)c1)NCCc1ccc(Cl)cc1	TDP-43 yeast inh 11µM!
Cc1ccc(C2=CC(c3ccccc3)n3ncnc3N2)cc1 (stereo unspecified)	TDP-43 yeast inh 13µM
CC(=O)Nc1cc(-c2ccccc2N(C)C)cn2c(-c3cccc(C(F)(F)F)c3)cnc12	FUS yeast rescue 32µM, aSyn rescue inconclusive, TDP-43 yeast inh 25µM
O=C(Nc1ccc(N2CCOCC2)cc1Cl)C1CCN(C(=O)OCc2ccccc2)CC1	Abeta rescue 10µM
CCOC(=O)C1=NNC(C(=O)c2ccc(Cl)cc2)C1c1ccc(OC)cc1 (stereo unspecified)	TDP-43 yeast inh inconclusive
CCOC(=O)c1sc(Nc2nc3c(OC)cccc3s2)cc1C	FUS yeast rescue inconclusive, TDP-43 yeast inh 22.4µM
Cc1ccc(C(=O)NCCNc2ccc([N+](=O)[O-])cc2C(F)(F)F)cc1	none
C/C(=N\NC(=O)c1ccc(Cl)c(Cl)c1)c1ccccn1	aSyn rescue 4µM, TDP-43 yeast inh 7.1µM
COC(=O)[C@H](Cc1ccc(O)cc1)NC(=O)Cn1cnc2c(OCc3ccccc3)ncnc21	none
CCC(C(=O)c1ccc2ncccc2c1)c1ccccc1 (stereo unspecified)	TDP-43 yeast inh 14.1µM
N#Cc1ccc(/C=N/NC(=O)c2ccccc2F)cc1	none (no result: FUS yeast rescue)
O=C(Nc1nnc(C2CC2)o1)c1ccc(S(=O)(=O)N2CCCc3ccccc32)cc1	Abeta rescue inconclusive, aSyn rescue inconclusive, TDP-43 yeast inh 18µM
COc1ccc2[nH]c3c(NCc4ccco4)ncnc3c2c1	none
Clc1ccccc1COc1ccccc1-c1nnco1	TDP-43 yeast inh 3.2µM
COc1ccc(C2=NN3C(C2)c2ccccc2OC32C(=O)N(C)c3ccccc32)cc1 (stereo unspecified)	FUS yeast rescue inconclusive, TDP-43 yeast inh 22.4µM
Cc1ccc(NC(=O)C2CCCN(c3cnccn3)C2)cc1Cl (stereo unspecified)	TDP-43 yeast inh 22µM (no result: aSyn rescue)
Cc1ccc(F)cc1NC(=O)c1c(-c2ccccc2)noc1C	TDP-43 yeast inh 20µM
Nc1ccc2nc(-c3cccc(-c4nc5ccc(N)cc5[nH]4)c3)[nH]c2c1	Abeta rescue inconclusive, TDP-43 yeast inh 14µM
CC1(C)CC(=O)C(Sc2ccc(Br)cc2)=C(O)C1	TDP-43 yeast inh 13µM
COC(=O)[C@]12C[C@H](CC(=O)NCc3ccc(OC)c(OC)c3)C(=O)N(CCC3=CCCCC3)C1=C[C@H](C1CCCC1)O[C@@H]2C	FUS yeast rescue 14µM (no result: Abeta rescue, aSyn rescue, TDP-43 yeast inh)
CC(C)N(Cc1nc(-c2ccccc2)no1)C(=O)Cc1ccccc1	TDP-43 yeast inh inconclusive
Cc1ccc(-c2csc3ncnc(N4CCN(S(=O)(=O)c5cccs5)CC4)c23)cc1	TDP-43 yeast inh 4.5µM (no result: FUS yeast rescue)
COc1ccc(NC(=O)c2ccc(OC(=S)N(C)c3ccc(OC)cc3)cc2)cc1	none
O=C(NCCC1=CCCCC1)C1CC(=O)N(C2CCCCCC2)C1 (stereo unspecified)	Abeta rescue inconclusive
O=C(C1CCCN(S(=O)(=O)c2ccc(F)cc2)C1)N1CCN(Cc2ccccc2)CC1 (stereo unspecified)	none (no result: Abeta rescue, aSyn rescue, TDP-43 yeast inh)
O=C(c1ccco1)N1CCN(S(=O)(=O)c2c(Cl)cccc2Cl)CC1	TDP-43 yeast inh 16µM
CC1CC(C)CN(CC(=O)c2c[nH]c3ccccc23)C1 (stereo unspecified)	none
CCn1cc(C(=O)NC(=S)Nc2ccccc2[N+](=O)[O-])cn1	none
O=C(NCC1CCCO1)C(c1cccs1)N(Cc1ccccc1)C(=O)c1ccc(-c2ccccc2)[nH]1 (stereo unspecified)	TDP-43 yeast inh 16µM (no result: FUS yeast rescue)
OCCN1CCN(c2ncnc3scc(-c4ccc(F)cc4)c23)CC1	none
Cc1ccc(C)c(NC(=O)c2cnn(-c3ccccc3)c2C)c1	TDP-43 yeast inh inconclusive
COc1ccc(CN(CC2CCC(C(=O)O)CC2)C(=S)Nc2ccccc2C)cc1 (stereo unspecified)	none
N#C/C(=C(/O)CSc1nnc(Cc2cccs2)n1C1CCCCC1)c1nc2ccccc2[nH]1	FUS yeast rescue 50.1µM
CCOc1ccc(-n2c(=O)c3c4c(sc3n(CC(=O)NC(C)CC)c2=O)CCCCC4)cc1 (stereo unspecified)	none (no result: aSyn rescue)
O=C(Nc1ccc2c(c1)OCCO2)c1cnn(-c2ccccc2)n1	TDP-43 yeast inh 18µM
COc1cccc(CNC(=O)C2CCN(S(=O)(=O)c3ccc4c(c3)NC(=O)C(C)S4)CC2)c1 (stereo unspecified)	none
O=C(COC(=O)c1cccc(Br)c1)NC1CCCCCCC1	TDP-43 yeast inh inconclusive
CN1C(=O)/C(=C/c2cccc(Cl)c2)Sc2ccc(C(=O)N3CCOCC3)cc21	TDP-43 yeast inh 20µM
COc1ccccc1N(CC(O)COc1c(C)cc(C)cc1C)S(=O)(=O)c1ccccc1 (stereo unspecified)	TDP-43 yeast inh 17.8µM (no result: FUS yeast rescue)
Cc1nc2ccccc2n1Cc1ccccc1	none
C=CCN1c2ccc(Br)cc2C(=O)CS1(=O)=O	TDP-43 yeast inh 20µM
O=c1oc2ccc(Br)cc2cc1-c1nc2ccccc2o1	none
O=S(=O)(NCCc1csc(-c2cccnc2)n1)c1ccc2c(c1)OCCO2	none
CCSc1nc2ccccc2c(=O)n1CCc1ccc(OC)c(OC)c1	FUS yeast rescue inconclusive, aSyn rescue inconclusive, TDP-43 yeast inh 18µM
